# Where “and” joins values, the source holds several entries; their conditions need not be identical. Equal entries are not always repeated. The campaign covered roughly 5,500 compounds. About 2,000 (36%) were called active. Inconclusive results (about 18%) are left out. Some of the results follow. Values without a mark were called inactive. Rule as the data show it: active = normalized growth mostly below about 0.91 (no sharp cut-off); inconclusive = no clear call, values can overlap the other calls; inactive = mostly above about 0.92.
# Experiment: chemical genetic growth profiling, strain panel (AID 1159580);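 also: tested at 20 µM; growth read once vehicle control cultures reached saturation at 30 °C; 1 = growth at the plate median or of vehicle wells; lower values mean less growth of the strain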
# Details: S. cerevisiae deletion strains, growth OD
# [1] = locus YHR030C, strain SLT2, stronger effect = lower value
# [2] = locus YHR079C, strain IRE1, stronger effect = lower value
# [3] = locus YJL095W, strain BCK1, stronger effect = lower value
# [4] = locus YJR066W, strain TOR1, stronger effect = lower value
# [5] = locus YLR113W, strain HOG1, stronger effect = lower value
# [6] = locus YNL183C, strain NPR1, stronger effect = lower value
# [7] = locus YOR231W, strain MKK1, stronger effect = lower value
# [8] = locus YPL256C, strain CLN2, stronger effect = lower value
structure (smiles),measurement,setting,value
C=C(C)[C@@H]1CC[C@]2(C)CC[C@]3(C)[C@@H](CCC4[C@@]5(C)CC[C@H](O)C(C)(C)C5CC[C@]43C)C12 (some centres not stated),normalized growth,[1],1
same,normalized growth,[2],0.978
same,normalized growth,[3],0.993
same,normalized growth,[4],0.944
same,normalized growth,[5],0.992
same,normalized growth,[6],0.923
same,normalized growth,[7],0.99
same,normalized growth,[8],0.994
C=C(C)[C@@H]1CC[C@]2(CO)CC[C@]3(C)[C@H](CCC4[C@@]5(C)CC[C@H](O)C(C)(C)C5CC[C@]43C)C12 (some centres not stated),normalized growth,"locus YAL021C, strain ccr4, stronger effect = lower value",1.02
same,normalized growth,"locus YAL026C, strain drs2, stronger effect = lower value",1.01
same,normalized growth,"locus YAL030W, strain snc1, stronger effect = lower value",1.01
same,normalized growth,"locus YBL061C, strain skt5, stronger effect = lower value",1.02
same,normalized growth,"locus YBR009C, strain hhf1, stronger effect = lower value",1.01
same,normalized growth,"locus YBR021W, strain FUR4, stronger effect = lower value",0.984
same,normalized growth,"locus YBR023C, strain chs3, stronger effect = lower value",1.01
same,normalized growth,"locus YBR171W, strain sec66, stronger effect = lower value",1.02
same,normalized growth,"locus YBR229C, strain ROT2, stronger effect = lower value",0.995
same,normalized growth,"locus YBR231C, strain swc5, stronger effect = lower value",1.01
same,normalized growth,"locus YBR279W, strain paf1, stronger effect = lower value",1.01
same,normalized growth,"locus YCL011C, strain gbp2, stronger effect = lower value",1.01
same,normalized growth,"locus YCL016C, strain dcc1, stronger effect = lower value",1.01
same,normalized growth,"locus YCL029C, strain bik1, stronger effect = lower value",0.979
same,normalized growth,"locus YCL061C, strain MRC1, stronger effect = lower value",1.01
same,normalized growth,"locus YCL069W, strain vba3, stronger effect = lower value",1.01
same,normalized growth,"locus YCR088W, strain abp1, stronger effect = lower value",1.01
same,normalized growth,"locus YDL005C, strain med2, stronger effect = lower value",1
same,normalized growth,"locus YDL035C, strain GPR1, stronger effect = lower value",1.02
same,normalized growth,"locus YDL040C, strain nat1, stronger effect = lower value",1.01
same,normalized growth,"locus YDL074C, strain BRE1, stronger effect = lower value",1.01
same,normalized growth,"locus YDL101C, strain DUN1, stronger effect = lower value",0.991
same,normalized growth,"locus YDL185W, strain tfp1, stronger effect = lower value",0.977
same,normalized growth,"locus YDL192W, strain arf1, stronger effect = lower value",0.997
same,normalized growth,"locus YDR001C, strain nth1, stronger effect = lower value",1
same,normalized growth,"locus YDR069C, strain doa4, stronger effect = lower value",1
same,normalized growth,"locus YDR101C, strain arx1, stronger effect = lower value",0.977
same,normalized growth,"locus YDR137W, strain rgp1, stronger effect = lower value",1.01
same,normalized growth,"locus YDR159W, strain sac3, stronger effect = lower value",1.01
same,normalized growth,"locus YDR162C, strain NBP2, stronger effect = lower value",1.02
same,normalized growth,"locus YDR195W, strain ref2",0.972
same,normalized growth,"locus YDR297W, strain sur2, stronger effect = lower value",1.01
same,normalized growth,"locus YDR318W, strain mcm21, stronger effect = lower value",1.02
same,normalized growth,"locus YDR334W, strain swr1, stronger effect = lower value",0.996
same,normalized growth,"locus YDR335W, strain msn5, stronger effect = lower value",1
same,normalized growth,"locus YDR388W, stronger effect = lower value",1.01
same,normalized growth,"locus YDR392W, strain spt3, stronger effect = lower value",0.925
same,normalized growth,"locus YDR502C, strain sam2, stronger effect = lower value",0.997
same,normalized growth,"locus YEL003W, strain gim4, stronger effect = lower value",1
same,normalized growth,"locus YEL037C, strain rad23, stronger effect = lower value",0.977
same,normalized growth,"locus YEL061C, strain CIN8 (second series), stronger effect = lower value",1
same,normalized growth,"locus YEL061C, strain CIN8, stronger effect = lower value",1.02
same,normalized growth,"locus YER015W, strain faa2, stronger effect = lower value",0.996
same,normalized growth,"locus YER016W, strain bim1, stronger effect = lower value",1.01
same,normalized growth,"locus YER110C, stronger effect = lower value",0.99
same,normalized growth,"locus YER111C, strain swi4, stronger effect = lower value",1.01
same,normalized growth,"locus YER155C, strain BEM2 (second series), stronger effect = lower value",0.984
same,normalized growth,"locus YER155C, strain BEM2, stronger effect = lower value",0.992
same,normalized growth,"locus YER167W, strain BCK2, stronger effect = lower value",1
same,normalized growth,"locus YFR010W, strain ubp6, stronger effect = lower value",0.999
same,normalized growth,"locus YGL078C, strain dbp3, stronger effect = lower value",0.989
same,normalized growth,"locus YGL086W, strain mad1, stronger effect = lower value",0.973
same,normalized growth,"locus YGL167C, strain pmr1, stronger effect = lower value",1.01
same,normalized growth,"locus YGL173C, strain kem1, stronger effect = lower value",1.01
same,normalized growth,"locus YGL227W, strain vid30, stronger effect = lower value",1.02
same,normalized growth,"locus YGL240W, strain doc1, stronger effect = lower value",1.01
same,normalized growth,"locus YGL248W, strain PDE1, stronger effect = lower value",1
same,normalized growth,"locus YGL253W, strain hxk2, stronger effect = lower value",1.04
same,normalized growth,"locus YGR135W, strain pre9, stronger effect = lower value",1.01
same,normalized growth,"locus YGR252W, strain gcn5, stronger effect = lower value",1.05
same,normalized growth,"locus YHR013C, strain ard1, stronger effect = lower value",1.03
same,normalized growth,"locus YHR027C, strain rpn1, stronger effect = lower value",1
same,normalized growth,[1],0.995 and 0.997
same,normalized growth,"locus YHR079C, strain IRE1 (second series), stronger effect = lower value",0.992
same,normalized growth,[2],0.998
same,normalized growth,"locus YHR094C, strain hxt1, stronger effect = lower value",1
same,normalized growth,"locus YHR129C, strain ARP1, stronger effect = lower value",0.949
same,normalized growth,"locus YHR142W, strain chs7, stronger effect = lower value",1.06
same,normalized growth,"locus YHR200W, strain rpn10, stronger effect = lower value",0.998
same,normalized growth,"locus YIL066C, strain RNR3, stronger effect = lower value",0.993
same,normalized growth,"locus YIL073C, strain SPO22, stronger effect = lower value",1.01
same,normalized growth,"locus YIL125W, strain kgd1, stronger effect = lower value",0.986
same,normalized growth,"locus YIR030C, strain dcg1, stronger effect = lower value",0.989
same,normalized growth,"locus YJL092W, strain hpr5, stronger effect = lower value",1.01
same,normalized growth,"locus YJL095W, strain BCK1 (second series), stronger effect = lower value",1.01
same,normalized growth,[3],1.02 and 0.982
same,normalized growth,"locus YJL115W, strain asf1, stronger effect = lower value",1.01
same,normalized growth,"locus YJL129C, strain trk1, stronger effect = lower value",1.03
same,normalized growth,"locus YJL134W, strain LCB3, stronger effect = lower value",0.992
same,normalized growth,"locus YJL154C, strain vps35, stronger effect = lower value",0.998
same,normalized growth,"locus YJL164C, strain tpk1, stronger effect = lower value",1.01
same,normalized growth,"locus YJL166W, strain qcr8, stronger effect = lower value",1.01
same,normalized growth,"locus YJL168C, strain set2, stronger effect = lower value",0.994
same,normalized growth,"locus YJL187C, strain SWE1 (second series), stronger effect = lower value",0.996
same,normalized growth,"locus YJL187C, strain SWE1, stronger effect = lower value",1.01
same,normalized growth,"locus YJR043C, strain POL32, stronger effect = lower value",0.996
same,normalized growth,[4],0.932
same,normalized growth,"locus YJR075W, strain HOC1, stronger effect = lower value",1.01
same,normalized growth,"locus YKL009W, strain mrt4, stronger effect = lower value",0.963
same,normalized growth,"locus YKL068W, stronger effect = lower value",1.09 [resistant] (active)
same,normalized growth,"locus YKL160W, strain elf1, stronger effect = lower value",1.03
same,normalized growth,"locus YKL190W, strain CNB1, stronger effect = lower value",1.03
same,normalized growth,"locus YKR001C, strain vps1, stronger effect = lower value",0.976
same,normalized growth,"locus YKR026C, strain gcn3, stronger effect = lower value",1.01
same,normalized growth,"locus YKR091W, strain srl3, stronger effect = lower value",1
same,normalized growth,"locus YLL001W, strain dnm1, stronger effect = lower value",1.03
same,normalized growth,"locus YLL026W, stronger effect = lower value",1
same,normalized growth,"locus YLL041C, strain sdh2, stronger effect = lower value",1
same,normalized growth,"locus YLR027C, strain aat2, stronger effect = lower value",1
same,normalized growth,"locus YLR039C, strain RIC1, stronger effect = lower value",1.02
same,normalized growth,"locus YLR058C, strain SHM2, stronger effect = lower value",1.01
same,normalized growth,"locus YLR102C, strain apc9, stronger effect = lower value",0.991
same,normalized growth,[5],0.999
same,normalized growth,"locus YLR221C, strain rsa3, stronger effect = lower value",1.03
same,normalized growth,"locus YLR258W, strain gsy2, stronger effect = lower value",0.996
same,normalized growth,"locus YLR262C, strain YPT6 (second series), stronger effect = lower value",1
same,normalized growth,"locus YLR262C, strain YPT6, stronger effect = lower value",1.08
same,normalized growth,"locus YLR268W, strain sec22, stronger effect = lower value",0.964
same,normalized growth,"locus YLR320W, strain mms22, stronger effect = lower value",1.04
same,normalized growth,"locus YLR330W, strain CHS5, stronger effect = lower value",1
same,normalized growth,"locus YLR342W, strain FKS1 (second series), stronger effect = lower value",0.998
same,normalized growth,"locus YLR342W, strain FKS1, stronger effect = lower value",0.986
same,normalized growth,"locus YLR357W, strain rsc2, stronger effect = lower value",1.01
same,normalized growth,"locus YLR370C, strain arc18, stronger effect = lower value",1.02
same,normalized growth,"locus YLR371W, strain rom2, stronger effect = lower value",0.985
same,normalized growth,"locus YLR384C, strain iki3, stronger effect = lower value",1.01
same,normalized growth,"locus YLR418C, strain cdc73, stronger effect = lower value",1.01
same,normalized growth,"locus YML016C, strain PPZ1, stronger effect = lower value",0.985
same,normalized growth,"locus YML032C, strain rad52, stronger effect = lower value",1.02
same,normalized growth,"locus YML120C, strain ndi1, stronger effect = lower value",1
same,normalized growth,"locus YML124C, strain tub3, stronger effect = lower value",0.994
same,normalized growth,"locus YMR058W, strain fet3, stronger effect = lower value",1.02
same,normalized growth,"locus YMR078C, strain ctf18, stronger effect = lower value",0.973
same,normalized growth,"locus YMR125W, strain sto1, stronger effect = lower value",1.01
same,normalized growth,"locus YMR129W, stronger effect = lower value",1
same,normalized growth,"locus YMR205C, strain PFK2, stronger effect = lower value",1.03
same,normalized growth,"locus YMR223W, strain ubp8, stronger effect = lower value",1
same,normalized growth,"locus YMR231W, strain pep5, stronger effect = lower value",1.01
same,normalized growth,"locus YMR307W, strain GAS1, stronger effect = lower value",1.09
same,normalized growth,"locus YNL067W, strain RPL9B, stronger effect = lower value",1
same,normalized growth,"locus YNL071W, strain lat1, stronger effect = lower value",1.01
same,normalized growth,[6],0.939
same,normalized growth,"locus YNL209W, strain ssb2, stronger effect = lower value",1.01
same,normalized growth,"locus YNL233W, strain BNI4, stronger effect = lower value",0.999
same,normalized growth,"locus YNL248C, strain rpa49, stronger effect = lower value",1
same,normalized growth,"locus YNL250W, strain rad50, stronger effect = lower value",0.978
same,normalized growth,"locus YNL271C, strain bni1, stronger effect = lower value",0.976
same,normalized growth,"locus YNL298W, strain CLA4, stronger effect = lower value",1.01
same,normalized growth,"locus YNL307C, strain MCK1, stronger effect = lower value",0.988
same,normalized growth,"locus YNL322C, strain KRE1 (second series), stronger effect = lower value",1.01
same,normalized growth,"locus YNR049C, strain mso1, stronger effect = lower value",1.01
same,normalized growth,"locus YNR052C, strain pop2, stronger effect = lower value",0.998
same,normalized growth,"locus YOL012C, strain htz1",0.862
same,normalized growth,"locus YOL147C, strain pex11, stronger effect = lower value",0.992
same,normalized growth,"locus YOR001W, strain rrp6, stronger effect = lower value",0.98
same,normalized growth,"locus YOR061W, strain CKA2, stronger effect = lower value",0.994
same,normalized growth,"locus YOR069W, strain VPS5, stronger effect = lower value",0.99
same,normalized growth,"locus YOR070C, strain gyp1, stronger effect = lower value",1.01
same,normalized growth,"locus YOR080W, strain dia2, stronger effect = lower value",1.01
same,normalized growth,"locus YOR083W, strain WHI5, stronger effect = lower value",1.03
same,normalized growth,"locus YOR106W, strain vam3, stronger effect = lower value",1.02
same,normalized growth,"locus YOR136W, strain idh2, stronger effect = lower value",0.979
same,normalized growth,"locus YOR144C, strain elg1, stronger effect = lower value",0.997
same,normalized growth,"locus YOR184W, strain ser1, stronger effect = lower value",0.98
same,normalized growth,[7],0.995
same,normalized growth,"locus YOR265W, strain rbl2, stronger effect = lower value",1.02
same,normalized growth,"locus YOR270C, strain vph1, stronger effect = lower value",1.04
same,normalized growth,"locus YOR290C, strain snf2, stronger effect = lower value",1
same,normalized growth,"locus YOR316C, strain cot1, stronger effect = lower value",0.999
same,normalized growth,"locus YPL051W, strain arl3, stronger effect = lower value",1.02
same,normalized growth,"locus YPL078C, strain atp4, stronger effect = lower value",1.01
same,normalized growth,"locus YPL106C, strain sse1, stronger effect = lower value",1
same,normalized growth,"locus YPL240C, strain hsp82, stronger effect = lower value",1
same,normalized growth,[8],0.972
same,normalized growth,"locus YPR119W, strain clb2, stronger effect = lower value",0.993
same,normalized growth,"locus YPR141C, strain kar3, stronger effect = lower value",0.984
same,normalized growth,"locus YPR163C, strain tif3, stronger effect = lower value",1
same,normalized growth,"locus YPR167C, strain met16, stronger effect = lower value",1.01
same,normalized growth,"strain wtn01, stronger effect = lower value",0.946
